In PubChem BioAssay (NCATS):
Inconclusive results are not listed. Activity calls are given as the source filed them. The call rests on the fitted dose curve; in most records, active means well fitted curve in either direction with a large enough effect (not every such curve was filed as active); inconclusive means small, poorly fitted or top-dose-only effect, or another doubt; inactive means flat fitted curve, though single readings scatter.

Target: Mitogen-activated protein kinase 10 (Mus musculus) (UniProt Q61831)
Assay: JNK3 AlphaScreen Assay (AID 530);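 further: kinase came from lysate of stimulated human HepG2 cells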
Details: JNK3 lysate, c-Jun phosphorylation; series mostly up to 57.1 µM
Procedure, shortened: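 JNK3 came from HepG2 lysates pre-activated with IL-1beta and TNF-alpha and phosphorylated biotinylated GST-cJun (1-79) at 10 uM ATP, pH 7.6, room temperature. Compounds were titrated. AlphaScreen signal used anti-phospho-cJun (Ser73) antibody.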

Potency, inactive:
CCC/C=C(\CCC)C(NC(=O)c1ccc(C(F)(F)F)cc1)c1ccc(C(F)(F)F)cc1 (stereo not given), CCCC/C=C/C(NC(=O)c1cccs1)c1ccccc1 (stereo not given), CC(C)(C)[Si](C)(C)c1c2c(nc3ccc(OCc4ccccc4)cc13)-c1cccc(=O)n1C2, COC(=O)[C@@]1(Cc2ccc(OC)cc2)[C@@H]2C(=CC(=O)[C@H]2CC(=O)C(=O)N2CCCC2)CN1C(=O)c1ccccc1, CCC/C=C(\CCC)C(NC(=O)c1ccc(-c2ccccc2)cc1)c1ccc(C(=O)OC)cc1 (stereo not given), c1ccc(-c2c3ccccc3nc3[nH]c4ccccc4c23)cc1, COC(=O)[C@@]1(Cc2ccccc2)[C@H]2c3cc(C(=O)N(C)C)n(Cc4ccsc4Br)c3C[C@H]2CN1C(=O)c1ccccc1, COC(=O)[C@@]1(Cc2ccccc2)[C@H]2c3cc(C(=O)N4CCCC4)n(Cc4c(CO)[nH]cc(C)c4=O)c3C[C@H]2CN1C(=O)c1ccccc1, CCCC[C@@H]1C[C@H]1C(NC(=O)c1ccccc1)c1ccc(Cl)cc1 (stereo not given in full), COC(=O)c1ccc(C23CC2(C(NP(=O)(c2ccccc2)c2ccccc2)c2ccccc2)C3)cc1 (stereo not given), C[C@@]1(C(NC(=O)Cc2ccccc2)c2ccc(-c3ccccc3)cc2)C[C@H]1C1CCCCC1 (stereo not given in full), C#CCOC(=O)NC(/C=C/CCCC)c1ccccc1 (stereo not given), CCCC[C@@H]1C[C@H]1C(NC(=O)c1ccc(C(F)(F)F)cc1)c1ccc(C(=O)OC)cc1 (stereo not given in full), COCC1C2CC[C@H]3C(OCc4ccc(OC)cc4)OC[C@]4(C)[C@H]3C2=C(CN4C(=O)OC(C)(C)C)[C@H](C)C1COC (stereo not given in full), O=C(NCc1nc2ccccc2[nH]1)[C@H]1C[C@@H]1[C@H](NP(=O)(c1ccccc1)c1ccccc1)c1ccccc1, COC(=O)[C@@]1(Cc2ccc(F)cc2)[C@H]2c3cc(C(=O)N4CCCC4)n(CCc4ccc(OC)c(Br)c4)c3C[C@H]2CN1C(=O)c1ccccc1, CC(C)c1cccc2cc3c(nc12)-c1cccc(=O)n1C3, COC(=O)[C@@]1(Cc2ccc(F)cc2)[C@H]2c3cc(C(=O)N4CCCC4)n(Cc4ccc(C)c(F)c4F)c3C[C@H]2CN1C(=O)c1ccccc1, Cc1cc(CNC(=O)[C@H]2C[C@@H]2[C@H](NP(=O)(c2ccccc2)c2ccccc2)c2ccccc2)nn1C, COC(=O)c1ccc(C(NC(=O)c2ccco2)[C@]2(C)C[C@H]2C2CCCCC2)cc1 (stereo not given in full), CCCC[C@@H]1C[C@H]1C(NC(=O)c1cccs1)c1ccccc1C(F)(F)F (stereo not given in full), COc1ccc2nc3c(c([Si](C)(C)C(C)(C)C)c2c1)Cn1c-3cccc1=O, CC(C)c1cccc2nc3c(c([Si](C)(C)C(C)(C)C)c12)Cn1c-3cccc1=O, CCCC[C@@H]1C[C@H]1C(NC(=O)c1ccco1)c1ccc(-c2ccccc2)cc1 (stereo not given in full), COC(=O)[C@@]1(Cc2ccc(F)cc2)[C@H]2c3cc(C(=O)N4CCCC4)n(Cc4c(CO)[nH]cc(C)c4=O)c3C[C@H]2CN1C(=O)c1ccccc1, CCC/C=C(\CCC)C(NC(=O)c1ccccc1)c1ccccc1 (stereo not given), CCCC[C@@H]1C[C@H]1C(NC(=O)c1ccccc1)c1ccc(-c2ccccc2)cc1 (stereo not given in full), CC[C@@]1(O)C(=O)COc2c1cc1n(c2=O)Cc2c-1nc1cccc(C(C)C)c1c2[Si](C)(C)C, CCCCc1c2ccccc2nc2[nH]c3ccccc3c12, CCC/C=C(\CCC)C(NP(=O)(c1ccccc1)c1ccccc1)c1ccc(C(F)(F)F)cc1 (stereo not given), COC(=O)[C@@]1(Cc2ccc(F)cc2)[C@H]2c3cc(C(=O)N(C)C)n(Cc4c(CO)[nH]cc(C)c4=O)c3C[C@H]2CN1C(=O)c1ccccc1, CCCC[C@H]1C[C@@H]1[C@@H]1N(P(=O)(c2ccccc2)c2ccccc2)[C@](CO)(c2ccccc2)CC12CC2, CC[C@H]1C2=C3C(CC[C@H]4C(OCc5ccc(F)cc5C(F)(F)F)OC[C@](C)([C@@H]34)N(C(=O)OC(C)(C)C)C2)C(COC(C)=O)C1COC(C)=O (stereo not given in full), COC(=O)[C@@]1(Cc2ccc(F)cc2)[C@H]2c3cc(C(=O)N(C)C)n(Cc4ccc(C)c(F)c4F)c3C[C@H]2CN1C(=O)c1ccccc1, CCc1cccc2nc3c(c([Si](C)(C)C)c12)Cn1c-3cccc1=O, C[C@@H](C(=O)Nc1ccc2ccccc2c1)[C@H]1C[C@]1(C)[C@H](NC(=O)OCc1ccccc1)c1ccccc1, C=C1C(=O)C=C2CN(C(=O)c3ccccc3)[C@@](Cc3ccc(F)cc3)(C(=O)OC)[C@@H]12, CCC/C=C(\CCC)C(NS(=O)(=O)CC12CCC(CC1=O)C2(C)C)c1ccc(C(=O)OC)cc1 (stereo not given), CC(C)(C)C(=O)NC(c1ccc(Cl)cc1)[C@]1(C)C[C@H]1C1CCCCC1 (stereo not given in full), CCCC[C@@H]1C[C@H]1C(NC(=O)Cc1ccccc1)c1ccc(-c2ccccc2)cc1 (stereo not given in full)
